Results filed as inconclusive are left out. A number with no mark means an inactive call. Calls of active or inactive are those of the source. The call rests on the fitted dose curve; in most records, active means well fitted inhibition curve with a large enough effect; inconclusive means small, poorly fitted or top-dose-only effect; inactive means flat fitted curve, though single readings scatter.
Tested on: CP268
Assay: qHTS profiling for inhibitors of Plasmodium falciparum proliferation (AID 504749); further: nearly all actives have a fitted effect of over 60% in size;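 on activity, negative = inhibition: 0% = DMSO vehicle and full inhibition = artemisinin control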
Conditions: P. falciparum in erythrocytes, SYBR Green DNA, 72 h; series mostly up to 28.7 µM; activity, negative = inhibition: at the top concentration
Method in brief: (§1)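 SYBR Green fluorescence (ex 485 nm, em 535 nm) reports parasite DNA after 72 h compound exposure of infected red cells at 0.3% parasitemia, 2.5% hematocrit; signal normalized to 0.29 uM artemisinin and vehicle wells.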
Potency means the concentration at half of the fitted maximal effect.

Structure (SMILES)	activity, negative = inhibition	Potency
CCCN1CCC[C@H](c2cccc(O)c2)C1	-4.25%	–
C[C@]12CCC(=O)C(O)=C1CC[C@@H]1[C@H]3CCC(=O)[C@@]3(C)CC[C@@H]12	-7.73%	–
O=C(O)COc1ccccc1	0.176%	–
O=[N+]([O-])c1ccc([As](=O)(O)O)cc1	–	13.5 µM (active)
O=C(O)C(Cl)Cl	-0.491%	–
Cc1cc(O)ccc1Cl	3.03%	–
CN(C)[C@@H]1C(=O)C(C(N)=O)=C(O)[C@@]2(O)C(=O)C3=C(O)c4c(O)cccc4[C@@](C)(O)[C@H]3[C@H](O)[C@@H]12	-6.73%	–
CC(=O)OCC1=C(C(=O)O)N2C(=O)[C@@H](N)[C@@H]2SC1	-6.66% [at 12.8 µM]	–
COC(=O)[C@@H](N)CCCN=C(N)N[N+](=O)[O-]	-1.06%	–
c1ccc(C2(c3ccccc3)CC2C2=NCCN2)cc1 (centres undefined)	-10.9%	–
CN1C2CCC1CC(OC(=O)c1cc(Cl)cc(Cl)c1)C2 (centres undefined)	-12%	–
CCCCCCCCCCCCCCCC[N+](C)(C)C	–	13.5 µM (active)
CCCCc1ccc(C(=O)O)nc1	-5.09%	–
Cc1ccc(Cl)c(O)c1	-0.232%	–
COC(=O)c1cncn1C(C)c1ccccc1 (centres undefined)	-4.04%	–
CC(=O)[O][Hg][c]1ccccc1	–	4.78 µM (active)
C=CCN1CC[C@]23CCCCC2[C@H]1Cc1ccc(O)cc13 (some centres undefined)	5%	–
NC(=O)CN1CC(O)CC1=O (centres undefined)	3.96%	–
C1CCC(NC2CCCCC2)CC1	0.215%	–
C#CC1(O)CCC2C3CCC4=CC(=O)CCC4(C)C3CCC21C (centres undefined)	-2.17%	–
CC[N+]1(CCOC(=O)C(O)(c2ccccc2)c2ccccc2)CCCCC1	-10.4%	–
CCCCCCCCCC(CC)c1ccc(S(=O)(=O)O)cc1 (centres undefined)	-2.68%	–

Tested on: CP269
Assay: as above
Conditions: P. falciparum in erythrocytes, SYBR Green DNA, 72 h; series mostly up to 28.7 µM; activity, negative = inhibition: at the top concentration
Method in brief: as §1

Structure (SMILES)	activity, negative = inhibition	Potency
CCCN1CCC[C@H](c2cccc(O)c2)C1	-9.76%	–
C[C@]12CCC(=O)C(O)=C1CC[C@@H]1[C@H]3CCC(=O)[C@@]3(C)CC[C@@H]12	-3.1%	–
O=C(O)COc1ccccc1	-7.21%	–
O=[N+]([O-])c1ccc([As](=O)(O)O)cc1	–	6.01 µM (active)
O=C(O)C(Cl)Cl	-2.41%	–
Cc1cc(O)ccc1Cl	-12.8%	–
CN(C)[C@@H]1C(=O)C(C(N)=O)=C(O)[C@@]2(O)C(=O)C3=C(O)c4c(O)cccc4[C@@](C)(O)[C@H]3[C@H](O)[C@@H]12	-11.3%	–
CC(=O)OCC1=C(C(=O)O)N2C(=O)[C@@H](N)[C@@H]2SC1	-0.576% [at 12.8 µM]	–
COC(=O)[C@@H](N)CCCN=C(N)N[N+](=O)[O-]	-6.88%	–
c1ccc(C2(c3ccccc3)CC2C2=NCCN2)cc1 (centres undefined)	-7.46%	–
CN1C2CCC1CC(OC(=O)c1cc(Cl)cc(Cl)c1)C2 (centres undefined)	-0.531%	–
CCCCc1ccc(C(=O)O)nc1	0.895%	–
Cc1ccc(Cl)c(O)c1	-2.31%	–
CC(C)NC(C)Cc1ccc(I)cc1 (centres undefined)	-9.17%	–
COC(=O)c1cncn1C(C)c1ccccc1 (centres undefined)	-6.57%	–
CC(=O)[O][Hg][c]1ccccc1	–	4.78 µM (active)
C=CCN1CC[C@]23CCCCC2[C@H]1Cc1ccc(O)cc13 (some centres undefined)	2.97%	–
NC(=O)CN1CC(O)CC1=O (centres undefined)	-0.589%	–
C1CCC(NC2CCCCC2)CC1	-2.72%	–
C#CC1(O)CCC2C3CCC4=CC(=O)CCC4(C)C3CCC21C (centres undefined)	-0.451%	–
CC[N+]1(CCOC(=O)C(O)(c2ccccc2)c2ccccc2)CCCCC1	0.131%	–
CCCCCCCCCC(CC)c1ccc(S(=O)(=O)O)cc1 (centres undefined)	-3.23%	–

From PubChem BioAssay (NCATS)
